ST2 IL33 inh – inhibitors of human ST2 (IL1RL1) binding to IL-33, primary screen, biochemical, AlphaLISA; AlphaLISA ST2-Fc/biotin-IL-33 interaction, 1 h; inhibition, % for hits at 17 µM; 78,000 tested, 2.3% active; Interleukin-1 receptor-like 1 (Homo sapiens), Q01638; in the data active = inhibition above about 30%
Target sequence (Q01638 whole entry, looked up): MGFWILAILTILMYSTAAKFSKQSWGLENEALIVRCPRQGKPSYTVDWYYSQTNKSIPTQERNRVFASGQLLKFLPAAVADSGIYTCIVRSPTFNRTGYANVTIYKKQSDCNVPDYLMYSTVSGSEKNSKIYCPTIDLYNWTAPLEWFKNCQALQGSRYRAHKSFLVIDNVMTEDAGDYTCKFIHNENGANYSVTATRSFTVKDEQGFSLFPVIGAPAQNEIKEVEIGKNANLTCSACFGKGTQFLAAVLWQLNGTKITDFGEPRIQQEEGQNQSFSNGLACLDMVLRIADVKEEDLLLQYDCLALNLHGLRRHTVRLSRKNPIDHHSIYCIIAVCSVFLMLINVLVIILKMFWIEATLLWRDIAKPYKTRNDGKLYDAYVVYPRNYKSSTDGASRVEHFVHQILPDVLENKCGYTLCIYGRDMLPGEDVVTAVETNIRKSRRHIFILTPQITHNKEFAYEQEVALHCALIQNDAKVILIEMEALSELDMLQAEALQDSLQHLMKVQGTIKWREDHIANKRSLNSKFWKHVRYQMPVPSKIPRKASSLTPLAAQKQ
* marks the source's active call; other numbers are inactive results; i = inactive; ! = a repeat was not active. This excerpt belongs to a sample that is enriched for hits.

SMILES	ST2 IL33 inh
COc1ccc(C(=O)N2CCNCC2C(=O)N2CCOCC2)cc1Cl (stereo not drawn)	i
CCOc1cc(/C=C(\C#N)c2nc(-c3ccc(OC)c(OC)c3)cs2)ccc1O	i
CCN1CCN(CCCNC(=O)c2cn(C)c(=O)c3c2c2ccccc2n3C)CC1	i
COc1ccc(C2=NN=C(C)c3cc(OC)c(OC)cc3C2)cc1OC	i
COc1ccccc1OCCOc1cccc(Cl)c1	i
N#Cc1nc(-c2ccc(F)cc2)oc1N1CCOCC1	i
O=[N+]([O-])c1ccc(N2CCCC2)cc1NCC1CCCO1 (stereo not drawn)	30%*
COCCN1CCCC2(CCN(C(=O)Cn3nc4ccccc4n3)C2)C1=O (stereo not drawn)	i
O=C1N=C(N2CCOCC2)S/C1=C/c1ccc(-c2ccccc2)o1	34%*
O=C(NC(Nc1ccc([N+](=O)[O-])cc1)C(=O)c1ccccc1)c1ccccc1 (stereo not drawn)	i
Nc1nc(-c2ccc(-c3ccccc3CN3CCOCC3)cc2)cs1	34%*
O=C(Nc1ccccc1F)N1CCCC(Cn2cc(C3CC3)nn2)C1 (stereo not drawn)	i
CC(=O)Nc1ccc(N=Cc2c(C)c(Cl)c(C)c([N+](=O)[O-])c2O)cc1	i
Cc1cc(NCCCN(C)C)n2c(nc3ccccc32)c1C#N	i
Cc1cccc(C2=N/C(=C\c3cccc([N+](=O)[O-])c3)C(=O)O2)c1	i
Cc1nc(C(=O)N2CCCC(c3nc(C(C)C)no3)C2)cs1 (stereo not drawn)	i
Cc1ccc2nc(CN(C)C(=O)c3ccc(-n4cnnn4)cc3)[nH]c2c1	i
CCCCN1C(=O)S/C(=C\c2cc(C)n(C)c2C)C1=O	39%*
COc1cc2c(cc1OC)CN(Cc1sccc1C)CC2	i
COc1cc(/C=C2\C=C(c3ccc(Cl)cc3)OC2=O)c([N+](=O)[O-])cc1OC	i
O=C1C=CC(=NS(=O)(=O)c2ccccc2)C=C1Br	31%*
COCCCNC(=O)CSc1cc(=O)n(C)c2cc(Cl)ccc12	i
COc1ccc(OCC(=O)Nc2ccc(C)c(OCc3cc(=O)n4ccc(C)cc4n3)c2)cc1	i
Cc1ccc(C)c(NS(=O)(=O)c2ccc(NC(=O)c3ccccc3C)cc2)c1	i
COc1cccc(-c2cc(N3CCN(S(=O)(=O)c4cc(OC)ccc4OC)CC3)ncn2)c1	i
SMILES	ST2 IL33 inh
Cc1nc(-c2ccncc2)ncc1C(C)NCc1[nH]c2ccccc2c1C (stereo not drawn)	i
CC(=O)N(CN1C(=O)c2ccccc2C1=O)c1cccc(C)c1	i
CC(=O)c1ccc2[nH]c(C(=O)O)c(CCN)c2c1	i
O=[N+]([O-])c1ccc(N2CCCC2)cc1N1CCOCC1	i
Cc1cccc(C2=N/C(=C\c3ccc(N(C)C)cc3)C(=O)O2)c1	39%*
Cc1ccc(-n2nc3ccc(NC(=O)COc4ccccc4)cc3n2)cc1Cl	i
Cc1ccc(C2C(C#N)=C(N)SC(N)=C2C#N)o1	32%*
CCOc1ccc(C2Oc3c(cc(Br)cc3OC)C=C2[N+](=O)[O-])cc1OC (stereo not drawn)	36%*
Cc1c(NC(=O)CCc2nc(-c3ccccc3F)no2)cccc1[N+](=O)[O-]	i
CCN(CC)S(=O)(=O)c1ccc(C(=O)N2CCN=C2SCc2ccc(Cl)cc2)cc1	i
CC1=NN(c2ccccc2)C(=O)C1C(=O)c1ccc(F)cc1 (stereo not drawn)	37%*
COc1ccc(-n2c(=O)c3c(n4cnnc24)-c2ccccc2CC32CCCC2)cc1	i
Cc1c(O)ccc2c(=O)c(Oc3ccccc3)coc12	i
Cc1ccccc1N=C1NC(=O)C(Cc2ccccc2[N+](=O)[O-])S1 (stereo not drawn)	i
c1ccc(CCCC2CN(C3CCSCC3)CCO2)cc1 (stereo not drawn)	i
CC(C)CN1CCCC1c1ccc(C(=O)Nc2cnn(C)n2)s1 (stereo not drawn)	i
CSc1ccc(C2C(C(=O)Nc3ccc(F)cc3)=C(C)NC3=C2C(=O)CC(C)(C)C3)cc1 (stereo not drawn)	i
O=C1S/C(=C\c2ccc(Cl)cc2Cl)C(=O)N1CN1CCOCC1	i
COc1cc([N+](=O)[O-])ccc1N1CCCC1	38%*
O=C1/C(=C/c2ccccc2)CC/C1=C\c1ccccc1	33%*
Cc1ccc(NC(=O)c2ccccc2[N+](=O)[O-])cc1	i
CC(C)COc1ccc2c(c1)c1c3c(nccn32)CCC1	38%*
CC(=O)Oc1ccc(C2C(C#N)=C(N)Oc3n[nH]c(C)c32)cc1 (stereo not drawn)	i
CC1=C(C(=O)Nc2cccc(C)n2)C(c2ccccc2C(F)(F)F)C2=C(CC(C)(C)CC2=O)N1 (stereo not drawn)	i
Cn1c2c(c3cc([N+](=O)[O-])ccc31)CCCC2=O	i
SMILES	ST2 IL33 inh
CC1=CC(C)(C)N(C(=O)CN2C(=O)c3ccccc3C2=O)c2ccccc21	i
CN(C)c1ccc(-c2noc([C@@H]3CCCN3Cc3ccccc3)n2)cn1	i
Cc1ccc2oc(-c3cccc(NC(=O)c4ccccc4I)c3)nc2c1	i
O=c1[nH]c(CN2CCOCC2)nc2c1C1(CCCC1)Cc1ccccc1-2	i
O=C1CC(Sc2ccccn2)C(=O)N1c1ccc(Br)cc1 (stereo not drawn)	40%*
Cc1cccc(C)c1NC(=O)Nc1cccc(Cl)c1	i
COc1ccc(-c2noc([C@@H]3C[C@H](NC(=O)Nc4ccc(C)cc4)CN3C)n2)cc1	i
COC(=O)C1C(=O)C2=C(CC1C)NC(C)=C(C(=O)OC1CCCCC1)C2c1ccc(Cl)cc1 (stereo not drawn)	i
O=c1c2ccccc2nc(-c2ccccc2F)n1Cc1c(F)cccc1F	i
COc1ccc(Cc2noc(-c3ccc(NC(C)c4cnn(C)c4)nc3)n2)cc1 (stereo not drawn)	i
COc1cccc(C2C3=C(CC(C)(C)CC3=O)Nc3nc(SCc4cccnc4)[nH]c(=O)c32)c1 (stereo not drawn)	i
Cc1nc2c(c(=O)n1C)CCN(C(=O)Nc1ccc3c(c1)OCO3)CC2	i
O=C(COc1ccc([N+](=O)[O-])cc1)Nc1ccc(F)cc1F	i
CCOc1ccc(-c2nc3s/c(=C\c4ccc(C)cc4)c(=O)n3n2)cc1	i
COc1ccc(NC(=O)c2sc3ccccc3c2Cl)cc1Cl	i
Cc1ccc(S(=O)(=O)Nc2ccc(OC(C)C)cc2)cc1	i
O=[N+]([O-])c1ccc(N2CCN(S(=O)(=O)c3ccccc3)CC2)cc1NCC1CCCO1 (stereo not drawn)	i
Cc1occc1C(=O)N1CCC(n2nccc2NC(=O)c2cccc(F)c2)CC1	i
Cc1cccc(OCCOCCOc2ccc(/C=C3\C(=O)NN(c4ccccc4)C3=O)cc2)c1	34%*
COc1ccc2cc3cc(C(=O)NC(C)C)oc3nc2c1	i
COC(=O)[C@@H]1Cc2ncn(C(C)C)c2CN1S(=O)(=O)c1ccc(OC)cc1	i
Cc1ccc2sc(-c3ccc(NC(=O)c4ccco4)cc3)nc2c1	i
